p53null 39C tox: kills p53 null cells at the nonpermissive temperature; H1299 p53-null (neo) cells, 39C, ATPlite viability, 24 h; Potency, µM (titrated, usually from 46.1 µM), hits mostly cytotoxic; 0.97% of 55,000 active; AID 904; further: nearly all actives have a fitted effect of over 50% in size
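Temperature-shift cytotoxicity format: compound titrations on p53-null or A138V-expressing H1299 cells held 24 hr at 39C, cell ATP then measured, AC50 from Hill model.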
p53null 32C kill: kills p53 null cells at the permissive temperature; H1299-neo p53 null cells, ATP luminescence, 24 h, 32C; Potency, µM (titrated, usually from 46.1 µM), most hits filed as cytotoxic; 0.62% of 55,000 active; AID 903; further: nearly all actives have a fitted effect of over 55% in size
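We seeded p53-null H1299-neo cells, incubated them overnight at 37C, and added compounds across a range up to 46 uM. After 24 hours at 32C, ATP reagent was applied for 20 min at room temperature and luminescence recorded.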
S16 viability: cytotoxicity in S16 Pmp22-F2sN Schwann cells; AID 1508642; S16 Pmp22-F2sN Schwann cells viability, CellTiter-Glo, 24 h; 0.48% of 43,000 active; Potency, µM (highest dose often 57.5 µM), usual class: cytotoxic; further: nearly all actives have a fitted effect of over 65% in size
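Rat S16 Schwann reporter line, 24 h treatment with library compounds delivered at 23 nL per well. Cell viability by CellTiter-Glo luminescence.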
pS6 MEF inh: mTORC1 pathway inhibition measured by phospho-rpS6; Potency, µM (doses to about 38.3 µM), most hits filed as inhibitors; 0.78% of 44,000 active; Tsc2-/- p53-/- MEF, phospho-rpS6 immunofluorescence/PI, 24 h; further: nearly all actives have a fitted effect of over 50% in size
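Tsc2-/-, p53-/- MEFs (empty-vector stable line) in DMEM + 10% FBS were treated with compounds 24 h at 37 degree Celsius, fixed, and immunostained for phospho-rpS6 (Alexa-488) with propidium iodide counterstain. Laser-scanning cytometry gave % positive cells, normalized against 7.5 nM rapamycin and DMSO.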
PMP22 txn prim: modulates PMP22 transcription in S16 Schwann cells; S16 Pmp22-F2sN Schwann cells, FLuc/NLuc coincidence luminescence, 24 h; Potency, µM (titrated, usually from 57.5 µM), actives largely listed as inhibitors; 2% of 43,000 active; active means clear falling dose curves in both reporters; inconclusive means both reporters move, but less clearly or upward; inactive means either reporter flat; the % is the NLuc reporter signal
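Schwann cells carrying the coincidence reporter were exposed to library compounds for 24 h at 37C, then lysed and read for FLuc and, after quenching, NLuc luminescence on a CCD imager.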
NLuc sat counter: NanoLuc enzyme inhibition artifact for PMP22 screen; shares compounds with PMP22 txn prim; Secreted NLuc enzyme (filtered S16 cell medium), Nano-Glo luminescence; Potency, µM (highest dose often 57.5 µM), hits mostly inhibitors; 4% of 690 active
NLuc Km ctr: counter-screen for PMP22 expression modulators: NanoLuc inhibition at Km. shares compounds with PMP22 txn prim. secreted NLuc enzyme, coelenterazine luminescence, Km conditions. Potency, µM (top dose mostly 57.5 µM), actives largely listed as inhibitors. 5% of 690 active. AID 1508639
FLuc ctr PMP22: counter-screen for PMP22 expression modulators: firefly luciferase inhibition; 690 tested, under 10 active; purified P. pyralis FLuc, luminescence, 10 min; shares compounds with PMP22 txn prim; Potency, µM (highest dose often 57.5 µM), hits mostly inhibitors
Target sequence (P08659 whole entry, looked up): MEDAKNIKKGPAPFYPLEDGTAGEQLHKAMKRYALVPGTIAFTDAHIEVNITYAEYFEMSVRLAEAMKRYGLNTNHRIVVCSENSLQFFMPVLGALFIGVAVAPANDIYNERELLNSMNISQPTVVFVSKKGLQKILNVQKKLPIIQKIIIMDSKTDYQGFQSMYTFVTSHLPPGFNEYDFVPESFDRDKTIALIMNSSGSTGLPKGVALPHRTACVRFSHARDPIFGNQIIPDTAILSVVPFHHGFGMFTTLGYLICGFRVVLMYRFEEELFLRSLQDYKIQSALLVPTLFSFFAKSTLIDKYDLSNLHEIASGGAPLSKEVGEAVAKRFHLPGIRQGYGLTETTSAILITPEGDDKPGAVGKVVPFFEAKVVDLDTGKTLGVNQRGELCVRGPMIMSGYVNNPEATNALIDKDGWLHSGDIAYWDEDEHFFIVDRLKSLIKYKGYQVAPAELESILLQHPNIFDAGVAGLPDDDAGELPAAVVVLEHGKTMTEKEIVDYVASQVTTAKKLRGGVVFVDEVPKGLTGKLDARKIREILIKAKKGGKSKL
S16 viab conf: confirmation of cytotoxicity in S16 Pmp22-F2sN Schwann cells (luciferase reporters placed in the Pmp22 gene) | shares compounds with PMP22 txn prim | S16 Schwann cells viability, CellTiter-Glo ATP luminescence, 24 h | Potency, µM (series often up to 57.5 µM), actives largely listed as cytotoxic | 7% of 690 active
PMP22 txn cnf: PMP22 transcription modulation, confirmatory; shares compounds with PMP22 txn prim; S16 Schwann cells Pmp22-F2sN, dual luciferase, 24 h; Potency, µM (titrated, usually from 57.5 µM), actives largely listed as inhibitors; 22% of 690 active; AID 1508646; active means clear falling dose curves in both reporters; inconclusive means both reporters move, but less clearly or upward; inactive means either reporter flat; the % is the FLuc reporter signal
Numbers stand for hits. Most compounds without a hit are left out; they make up all but 3.2% or so of the library. Unless noted, the call rests on the fitted dose curve; in most records, active means well fitted curve in the direction sought with a large enough effect; inconclusive means small, poorly fitted or top-dose-only effect, or another doubt; inactive means no such curve, though single readings can be large; an effect the other way counts as inactive or inconclusive.

Results for COCCCn1c(=N)c(C(=O)NC2CCCC2)cc2c(=O)n3cccc(C)c3nc21 ?
p53null 39C tox: inactive; p53null 32C kill: inactive; S16 viability: inactive; pS6 MEF inh: inactive; PMP22 txn prim: inconclusive; NLuc sat counter: inactive; NLuc Km ctr: inactive; FLuc ctr PMP22: inactive; S16 viab conf: inactive; PMP22 txn cnf: inconclusive

How did COc1ccc2c(CNC3CCCCCC3)c(C(=O)O)n(Cc3ccccc3F)c2c1 do in these assays?
p53null 39C tox: inactive; p53null 32C kill: inactive; S16 viability: inactive; pS6 MEF inh: inactive; PMP22 txn prim: inactive

Results for CCOc1ccc2oc(=O)cc(CN3CCN(Cc4ccc(F)cc4)CC3)c2c1 ?
p53null 39C tox: inactive; p53null 32C kill: inactive; S16 viability: inconclusive; pS6 MEF inh: inactive; PMP22 txn prim: 14µM; NLuc sat counter: inactive; NLuc Km ctr: inactive; FLuc ctr PMP22: inactive; S16 viab conf: inactive; PMP22 txn cnf: inactive

What do the screens show for `N#Cc1c[nH]n2c(NC3CCCC3)c(-c3cccc(Br)c3)nc12`?
p53null 39C tox: inconclusive; p53null 32C kill: inactive; S16 viability: inactive; pS6 MEF inh: inactive; PMP22 txn prim: inactive

How did O=S(=O)(NCCc1csc(-c2ccc(F)cc2)n1)c1ccc(Cl)cc1 do in these assays?
p53null 39C tox: inactive; p53null 32C kill: inactive; S16 viability: inconclusive; pS6 MEF inh: inactive; PMP22 txn prim: inconclusive

How did Cc1cc(C)c(NC(=O)Cn2c(=O)n(Cc3ccc(C(=O)NCc4ccc5c(c4)OCO5)cc3)c(=O)c3ccccc32)c(C)c1 do in these assays?
p53null 39C tox: inconclusive; p53null 32C kill: inactive; S16 viability: inconclusive; pS6 MEF inh: 5.21µM; PMP22 txn prim: 11.2µM; NLuc sat counter: inactive; NLuc Km ctr: inactive; FLuc ctr PMP22: inactive; S16 viab conf: 27.3µM; PMP22 txn cnf: 8.85µM

How did COc1cccc(N2CCN(C(=O)C3CCN(S(=O)(=O)c4ccc5c(c4)oc(=O)n5C)CC3)CC2)c1 do in these assays?
p53null 39C tox: inactive; p53null 32C kill: inactive; S16 viability: inactive; pS6 MEF inh: inactive; PMP22 txn prim: inactive

What do the screens show for `CCOc1ccccc1NC(=O)c1c(NC(=O)COc2ccc(Cl)cc2)sc2c1CCCCC2`?
p53null 39C tox: inactive; p53null 32C kill: inactive; S16 viability: inactive; pS6 MEF inh: inactive; PMP22 txn prim: inactive

What do the screens show for `Cc1cccc(OC(=O)c2cc(-c3ccc(C)c(C)c3)on2)c1`?
p53null 39C tox: inconclusive; p53null 32C kill: inactive; S16 viability: inactive; pS6 MEF inh: inactive; PMP22 txn prim: inactive

What do the screens show for `COc1ccc(NCc2cc3cc4c(cc3n(CC(=O)Nc3ccc(F)cc3F)c2=O)OCO4)cc1`?
p53null 39C tox: inactive; p53null 32C kill: inactive; S16 viability: inactive; pS6 MEF inh: inactive; PMP22 txn prim: 17.9µM; NLuc sat counter: inconclusive; NLuc Km ctr: inactive; FLuc ctr PMP22: inactive; S16 viab conf: inactive; PMP22 txn cnf: inactive

Results for Cc1ccc(-n2c(SCc3nc(-c4ccc(Cl)cc4)no3)nnc2-c2ccncc2)cc1 ?
p53null 39C tox: inconclusive; p53null 32C kill: inactive; S16 viability: inconclusive; pS6 MEF inh: inactive; PMP22 txn prim: 12.6µM; NLuc sat counter: inactive; NLuc Km ctr: inconclusive; FLuc ctr PMP22: inactive; S16 viab conf: inactive; PMP22 txn cnf: inconclusive

How did CC1=C(c2ccc(Cl)cc2)S(=O)(=O)NC1=NCc1ccc(C)cc1 do in these assays?
p53null 39C tox: inactive; p53null 32C kill: inactive; S16 viability: inactive; pS6 MEF inh: inactive; PMP22 txn prim: inactive

What do the screens show for `COCc1nc2ccccc2n1Cc1cccc(C)c1`?
p53null 39C tox: inactive; p53null 32C kill: inactive; S16 viability: inactive; pS6 MEF inh: inactive; PMP22 txn prim: inactive

Results for CCN(CC)c1ccc(NC(=O)CCCN2C(=O)C(c3ccccc3)Oc3cccnc32)c(C)c1 (stereo unspecified) ?
p53null 39C tox: inactive; p53null 32C kill: inactive; S16 viability: inactive; pS6 MEF inh: inactive; PMP22 txn prim: 14.5µM; NLuc sat counter: inactive; NLuc Km ctr: inconclusive; FLuc ctr PMP22: inactive; S16 viab conf: inactive; PMP22 txn cnf: inconclusive

How did CC(=O)c1ccc(N2CCN(S(=O)(=O)c3cc(-c4onc(C)c4C)ccc3C)CC2)cc1 do in these assays?
p53null 39C tox: inactive; p53null 32C kill: inactive; S16 viability: inactive; pS6 MEF inh: inactive; PMP22 txn prim: 10.1µM; NLuc sat counter: inconclusive; NLuc Km ctr: inconclusive; FLuc ctr PMP22: inactive; S16 viab conf: inactive; PMP22 txn cnf: inactive

How did CCN(CC)C(=O)c1sc2c(c1C)c(=O)n(-c1ccccc1)c(=O)n2Cc1cc(=O)n2ccccc2n1 do in these assays?
p53null 39C tox: inactive; p53null 32C kill: inactive; S16 viability: inactive; pS6 MEF inh: inactive; PMP22 txn prim: 11.5µM; NLuc sat counter: inactive; NLuc Km ctr: inactive; FLuc ctr PMP22: inactive; S16 viab conf: inactive; PMP22 txn cnf: inactive

What do the screens show for `CCOC(=O)c1[nH]c(C)c(CCC(=O)NCc2ccc(CC)cc2)c1C`?
p53null 39C tox: inactive; p53null 32C kill: inactive; S16 viability: inactive; pS6 MEF inh: inactive; PMP22 txn prim: inactive

How did Cc1cccc(N2CCN(C(=O)C3CCN(S(=O)(=O)c4ccc5c(c4)oc(=O)n5C)CC3)CC2)c1C do in these assays?
p53null 39C tox: inactive; p53null 32C kill: inactive; S16 viability: inactive; pS6 MEF inh: inactive; PMP22 txn prim: 20µM; NLuc sat counter: inactive; NLuc Km ctr: inactive; FLuc ctr PMP22: inactive; S16 viab conf: inactive; PMP22 txn cnf: inactive

What do the screens show for `COc1ccc(C(C(=O)NCc2ccccc2)N(C(=O)Cn2nnc3ccccc32)c2ccc(F)cc2)cc1` (stereo unspecified)?
p53null 39C tox: inactive; p53null 32C kill: inactive; S16 viability: inactive; pS6 MEF inh: inactive; PMP22 txn prim: 11.3µM; NLuc sat counter: inactive; NLuc Km ctr: inactive; FLuc ctr PMP22: inactive; S16 viab conf: inactive; PMP22 txn cnf: inactive
